Laboratory results published in PubChem BioAssay (NCI).
This is part of a sample that, as a whole, favours compounds with a hit. Of some 83,000 tested, about 20% had one in any assay.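 Values shown are percent growth following 48 h exposure of cells in 96-well plates to a single concentration of compound; below 10 was considered active.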 Unmarked numbers belong to inactive results. Activity calls are given as the source filed them.

Tests used:
Experiment in all cases: NCI-60 one-dose screen, 48 h (100 = growth as untreated, 0 = no growth, -100 = all killed)
Conditions in all cases: 10 µM unless noted
DU-145 prostate = test system: DU-145 prostate
K-562 leukemia = test system: K-562 leukemia
MALME-3M melanoma = test system: MALME-3M melanoma
MDA-MB-231 breast = test system: MDA-MB-231 breast
RXF 393 renal = test system: RXF 393 renal
SF-268 CNS = test system: SF-268 CNS
SF-295 CNS = test system: SF-295 CNS
SF-539 CNS = test system: SF-539 CNS
UACC-257 melanoma = test system: UACC-257 melanoma
M14 melanoma = test system: M14 melanoma
HCT-15 colon = test system: HCT-15 colon
HT29 colon = test system: HT29 colon
SNB-75 CNS = test system: SNB-75 CNS
SNB-19 CNS = test system: SNB-19 CNS
U251 CNS = test system: U251 CNS
PC-3 prostate = test system: PC-3 prostate
SK-MEL-5 melanoma = test system: SK-MEL-5 melanoma
UACC-62 melanoma = test system: UACC-62 melanoma
LOX IMVI melanoma = test system: LOX IMVI melanoma

Row | SMILES | growth (DU-145 prostate) | growth (K-562 leukemia) | growth (MALME-3M melanoma) | growth (MDA-MB-231 breast) | growth (RXF 393 renal) | growth (SF-268 CNS) | growth (SF-295 CNS) | growth (SF-539 CNS) | growth (UACC-257 melanoma) | growth (M14 melanoma) | growth (HCT-15 colon) | growth (HT29 colon) | growth (SNB-75 CNS) | growth (SNB-19 CNS) | growth (U251 CNS) | growth (PC-3 prostate) | growth (SK-MEL-5 melanoma) | growth (UACC-62 melanoma) | growth (LOX IMVI melanoma)
1 | COC(=O)CNS(=O)(=O)c1ccc2c(c1)Cc1cc(S(=O)(=O)NCC(=O)OC)ccc1-2 | 113% | 100% | 100% | 105% | 108% | 102% | 100% | 97.2% | 97.6% | 103% | 102% | 112% | 91.6% | 100% | 100% | 92.9% | 98.2% | 93.3% | 97%
2 | COc1ccc(-c2oc(=O)ccc2-c2cc(OC)c(OC)c(OC)c2)cc1F | 109% | 26.7% | 68.9% | 77.3% | 90.9% | 95.3% | 62.4% | 80.4% | 66.4% | 60.8% | 68.2% | 44.4% | 106% | 92.1% | 81.9% | 66.4% | 66.5% | 53.6% | 67.4%
3 | O=C(OCc1ccc2c(Br)cc(Br)c(O)c2n1)c1cc2ccccc2[nH]1 | -91.6% (active) | 1.14% (active) | -85.5% (active) | -81.9% (active) | -91.4% (active) | -51.5% (active) | 68.5% | -96.3% (active) | -64.6% (active) | -64.7% (active) | -66.7% (active) | -82.5% (active) | -46.3% (active) | 45.6% | 22.7% | -55.6% (active) | -47.5% (active) | -83% (active) | -93.4% (active)
4 | COc1cc2nccc(Oc3ccc(NC(=O)C4(C(=O)Nc5ccc(F)cc5)CC4)cc3)c2cc1Oc1ccc(N)cn1 | 49.5% | 3.07% (active) | 43.1% | 42.7% | 11.5% | 36.8% | 0.157% (active) | 5.06% (active) | 34% | 39.8% | 27.9% | 9.65% (active) | -12.5% (active) | 54.5% | 33.6% | 24.5% | 39.2% | 5.29% (active) | 10.7%
5 | FC(F)(F)c1ccc(/C=N/Nc2nnc3n2N=C(c2ccc(Cl)cc2)CS3)cc1 | 53.7% | 80.9% | 16.3% | 56.2% | 3.04% (active) | 36.8% | 47.6% | 54.8% | 46.9% | 74.4% | 79.9% | 70.1% | -24.9% (active) | 20.3% | 60.4% | 53.1% | 76.4% | 55.1% | 82.8%
6 | COc1ccc2[nH]cc(/C=C3\C(=O)Nc4ccccc43)c2c1 | 47.1% | 3.31% (active) | 57.5% | 38.9% | 33.3% | 62.5% | 45.5% | 25.8% | 28.2% | 11% | 23.9% | 10.7% | 8.46% (active) | 73% | 38.8% | 45.3% | 39.5% | 26% | 21.1%
7 | COc1cccc(CC(C)=C(c2ccc(OCCCN(C)C)cc2)c2ccc(OCCCN(C)C)cc2)c1 | -94.4% (active) | -67.5% (active) | -87% (active) | -82.2% (active) | -89.5% (active) | -81.8% (active) | -68.2% (active) | -91.6% (active) | -82.3% (active) | -80% (active) | -78.4% (active) | -81.5% (active) | -94.9% (active) | -72.1% (active) | -94.8% (active) | -89.4% (active) | -95.3% (active) | -84.7% (active) | -79.6% (active)
8 | C=C(C)C1CCC2(C(=O)O)CCC3(C)C(CCC4C5(C)CCC(O)C(C)(C)C5CCC43C)C12 (configuration not stated) | -55.5% (active) | -34.1% (active) | -17.4% (active) | -8.05% (active) | -68.8% (active) | 16.3% | -14.8% (active) | -54.1% (active) | -17.2% (active) | -49.9% (active) | 26.9% | -9.19% (active) | -24.8% (active) | 9.23% (active) | -45.3% (active) | 8.63% (active) | -75.8% (active) | 50.5% | 8.78% (active)
